Sampled rows, rich in hits. Any-hit rate of the full collection: about 4.3%.
ADAM17 inh = ADAM17 inhibitors, primary screen, biochemical, QFRET; Disintegrin and metalloproteinase domain-containing protein 17 (Homo sapiens), P78536; inhibition, % at 6.95 µM; hit rate 0.83% among 370,000; AID 720648, 2013; recombinant ADAM17, EDANS/DABCYL FRET peptide cleavage;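 active = inhibition above the mean of compounds lying between control limits plus 3 SD, set per campaign, cut at about 8.5% in these data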
ADAM10 inh = human ADAM10 inhibitors, primary screen, biochemical, QFRET, HTS. Disintegrin and metalloproteinase domain-containing protein 10 (Homo sapiens), O14672. recombinant ADAM10, EDANS/DABCYL FRET peptide cleavage, 3 h. AID 720582, 2013. hit rate 0.62% among 370,000. inhibition, % at 7 µM;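 active = inhibition above a per-campaign cutoff equal to the mean of compounds falling between control-based bounds plus 3 SD, cut at about 20% in these data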
sPLA2-III inh = human group III sPLA2 inhibitors, primary screen, biochemical, QFRET, BODIPY PC-A2 liposome substrate; Group 3 secretory phospholipase A2 (Homo sapiens), Q9NZ20; QFRET BODIPY PC-A2 liposome hydrolysis, fluorescence; inhibition, % at 12.2 µM; hit rate 0.56% among 370,000;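 active = inhibition above mean plus 3 SD of compounds lying within the high and low control bounds, cut at about 19% in these data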
Target sequence (Q9NZ20 whole entry, looked up): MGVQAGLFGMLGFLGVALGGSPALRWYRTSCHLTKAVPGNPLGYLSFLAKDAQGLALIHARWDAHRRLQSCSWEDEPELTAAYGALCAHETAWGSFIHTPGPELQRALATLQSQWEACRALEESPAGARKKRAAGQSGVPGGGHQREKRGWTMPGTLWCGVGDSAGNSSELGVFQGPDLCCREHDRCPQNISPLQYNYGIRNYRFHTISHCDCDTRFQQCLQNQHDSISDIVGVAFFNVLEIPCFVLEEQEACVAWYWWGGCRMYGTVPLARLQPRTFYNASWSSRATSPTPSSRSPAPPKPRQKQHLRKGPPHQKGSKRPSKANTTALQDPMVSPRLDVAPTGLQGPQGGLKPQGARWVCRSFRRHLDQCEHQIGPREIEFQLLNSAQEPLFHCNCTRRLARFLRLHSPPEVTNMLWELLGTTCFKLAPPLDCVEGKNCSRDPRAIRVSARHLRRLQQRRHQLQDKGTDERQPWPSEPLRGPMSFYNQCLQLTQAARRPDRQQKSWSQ
FAS-TE inh = FAS thioesterase domain inhibitors, primary screen, biochemical, fluorescence intensity, uHTS | inhibition, % at 15 µM | AID 602261, 2012 | hit rate 0.67% among 360,000 | recombinant FAS-TE, OMFH fluorogenic substrate, fluorescence endpoint;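 active = compounds whose normalised, plate-corrected inhibition of enzyme fluorescence in the single-dose primary screen is 50% or more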
NR3A LBD binder = binders of NR3A ligand-binding domain, primary screen, biophysical, differential scanning fluorimetry, uHTS. Glutamate receptor ionotropic, NMDA 3A (GRIN3A) ligand-binding domain. NR3A LBD differential scanning fluorimetry, Tm shift; 0% = protein alone, 100% = glycine-bound protein. Tm shift relative to glycine control, % at 25 µM. hit rate 2.5% among 340,000. AID 1259313, 2017;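 active = melting temperature shift of at least 10% of the positive control shift, at one fixed dose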
Hits are given with their value; 0 = inactive; - = no result given.

SMILES | ADAM17 inh | ADAM10 inh | sPLA2-III inh | FAS-TE inh | NR3A LBD binder
C=CCNCCCCOc1cccc(Br)c1 | 0 | 0 | 0 | 0 | 28
Cc1ccc(NC(=O)c2ccc(NC(=O)c3ccccc3)cc2)cc1C | 0 | 0 | 0 | 0 | 17.0
Cc1cc2ncn(/N=C/c3ccc([N+](=O)[O-])s3)c2cc1C | 0 | 0 | 0 | 0 | 26.8
Cc1ccc(C(=O)Nc2ccc(Nc3ccccc3)cc2)cc1C | 0 | 0 | 0 | 0 | 0
O=C(C(=O)c1cc(Br)ccc1O)c1cc(Br)ccc1O | 0 | 0 | 0 | 0 | 19.8
FC(F)Oc1ccc(NC(=S)NC2CCSc3ccccc32)cc1 (configuration not stated) | 0 | 0 | 0 | 0 | 17
Cc1ccc2c(Cl)cc(Cl)c(OCC(=O)Nc3cccc(S(N)(=O)=O)c3)c2n1 | 0 | 0 | 0 | 0 | 11
Cc1ccc(S(=O)(=O)N(C)CC(=O)NCCCn2nc(C)cc2C)cc1 | 0 | 0 | 0 | 0 | 13
CCC(O)(c1ccc(NC(=O)OC(C)(C)C)cc1)c1cc(OC)cc(OC)c1 (configuration not stated) | 0 | 0 | 0 | - | -
CCOC(=O)[C@]12CCCCC/C=C\1N(Cc1ccc(OC)cc1)C(=O)[C@H]2CC(=O)N1CCSCC1 | 0 | 0 | 0 | - | -
CC1COCC(C)N1S(=O)(=O)c1ccc2c(c1)CCN2C(=O)C1CCC1 (configuration not stated) | 0 | 0 | 0 | - | -
CCCCNS(=O)(=O)/C=C/c1cc(C)ccc1CNC(=O)OC(C)(C)C | 0 | 0 | 0 | - | -
COC(=O)c1cc(-c2cccs2)c(=O)n2c1CCC2 | 0 | 0 | 0 | - | -
O=C(/C=C/c1cccs1)Nc1ccc(N2CCOCC2)c(S(=O)(=O)Nc2cc(Cl)ccc2Cl)c1 | 0 | 0 | 0 | 0 | 10
CCCCNS(=O)(=O)c1ccc(NC(=O)C2c3ccccc3Oc3ccccc32)cc1 | 0 | 0 | 0 | 0 | 19
Cc1ccc(S(=O)(=O)c2c(C)nn(C(C)(C)C)c2OC(=O)C2CCCC2)cc1 | 0 | 0 | 0 | 0 | 10.2
O=C(NCc1ccccc1)[C@H]1CCCN1C(=O)[C@H]1CCCN1C(=O)c1ccc(F)cc1 | 0 | 0 | 0 | - | -
CC(C)(C)OC(=O)NCCCc1ccc2c(c1)[C@]1(CCC[C@@H](OCc3ccccc3)[C@@H]1NC(=O)CCc1ccccc1)C(=O)N2Cc1ccccc1 | 0 | 0 | 0 | - | -
O=C(Nc1ccc2nc(-c3cccs3)[nH]c2c1)c1ccco1 | 0 | 0 | 0 | 0 | 14
COc1ccc(CNC(=O)c2sc3nc(C)c(Cl)c(C)c3c2N)cc1 | 0 | 0 | 0 | - | -
CCOc1ccccc1N1CCN(S(=O)(=O)c2cc(C)ccc2OC)CC1 | 0 | 0 | 0 | 0 | 37
COc1ccc(-n2c(COc3ccc(Cl)cc3)nnc2SCC(=O)Nc2ccc3c(c2)OCO3)cc1 | 0 | 0 | 0 | - | -
O=C(COC(=O)CCCOc1ccc(Cl)cc1Cl)NCc1ccc(F)cc1 | 0 | 0 | 0 | 0 | 0
Cc1noc(NS(=O)(=O)c2ccc(NC(=O)CCN3C(=O)c4ccccc4C3=O)cc2)c1C | 0 | 0 | 0 | 0 | 14.1
Cc1cc(O)ccc1Nc1nc(-c2cccnc2)cs1 | 0 | 0 | 0 | 0 | 0
SMILES | ADAM17 inh | ADAM10 inh | sPLA2-III inh | FAS-TE inh | NR3A LBD binder
CCOc1ccc(NC(=O)Nc2ccc(NC(C)=O)cc2)cc1 | 0 | 0 | 0 | 0 | 22
Cc1ccc(-c2cc(C(=O)N/N=C/c3c[nH]c4ccccc34)n[nH]2)o1 | 0 | 0 | 0 | 0 | 27.7
Cc1ccc(-c2cc(C(=O)N/N=C/c3ccccc3O)n[nH]2)o1 | 0 | 0 | 0 | 0 | 30.9
COc1ccc(-n2nc([N+](=O)[O-])c(=NCCc3ccc(OC)c(OC)c3)n2O)cc1 | 0 | 0 | 0 | 0 | 23
CCOC(=O)C1=CCN(S(=O)(=O)c2ccccc2Br)C1c1ccc(Cl)cc1 (configuration not stated) | 0 | 0 | 0 | - | -
COc1ccccc1C(=O)Nc1cc(Cl)ccc1O | 0 | 0 | 0 | 0 | 11
O=[N+]([O-])c1cc(Cl)cc2c1nc(NCCO)c1ccccc12 | 0 | 0 | 0 | 0 | 13
FC(F)Sc1nc(-c2ccccc2)c(-c2ccccc2)n1C(F)F | 0 | 0 | 0 | 0 | 18.1
CC(C)C(c1nnnn1Cc1ccc2c(c1)OCO2)N1CCN(C)CC1 (configuration not stated) | 0 | 0 | 0 | 0 | 0
C[C@H](O)[C@@H]1CN2CCc3ccc(N4CCOCC4)cc3[C@@H]2C[C@@H]1N(C)C(=O)c1ccccc1F | 0 | 0 | 0 | - | -
C[C@@H](C(=O)Nc1ccc2ccccc2c1)[C@H]1C[C@]1(C)[C@H](NC(=O)OCc1ccccc1)c1ccccc1 | 0 | 0 | 0 | 0 | 0
CCOC(=O)N1CCN(C(=O)C[C@@H]2C(=O)N(Cc3ccc(OC)cc3)C3=CCN(C(=O)OC(C)(C)C)C[C@]32C(=O)OCC)CC1 | 0 | 0 | 0 | - | -
CCCCN1CCN(C(=O)C2CCCN(C(=O)c3ccc4c(c3)NC(=O)CS4)C2)CC1 (configuration not stated) | 0 | 0 | 0 | - | -
Cc1cc(C(=O)OCCCN(C)C2CN(Cc3cn(Cc4ccccc4C(F)(F)F)nn3)S(=O)(=O)C2)no1 (configuration not stated) | 0 | 0 | 0 | - | -
NS(=O)(=O)c1cccc(NC(=O)COc2ncnc3c2cnn3-c2ccccc2)c1 | 0 | 0 | 0 | 0 | 0
O=C(Nc1ccc(Cl)cc1)OCc1ccccn1 | 0 | 0 | 0 | 0 | 22
N=C1/C(=C\c2ccc(-c3cc(Cl)cc(Cl)c3)o2)C(=O)N=C2SC=C(c3ccccc3)N12 | 0 | 0 | 0 | 0 | 23.5
Cc1cc(C(=O)N[C@H](c2ccccc2)[C@@]2(C)C[C@@H]2[C@@H](C)C(=O)Nc2ccc3ccccc3c2)n(C)n1 | 13 | 28 | 0 | 0 | 0
Cc1ccc(S(=O)(=O)c2cc3c(=O)n4cccc(C)c4nc3n(C3CCCCC3)c2=N)cc1 | - | - | - | 0 | 0
CC(C)n1nnnc1C1(C)CCCCC(=O)N1Cc1cccc(C(F)(F)F)c1 (configuration not stated) | 0 | 0 | 0 | - | -
O=C(OCC#CCSc1nnc(-c2ccc(F)cc2)o1)c1ccc(F)cc1 | 0 | 0 | 0 | - | -
CC1CN(c2nc3ccccc3nc2SCC(=O)N2CCN(S(=O)(=O)c3ccccc3)CC2)CC(C)O1 (configuration not stated) | 0 | 0 | 0 | - | -
Cn1c(=O)c2c(nc(CN3CCN(c4ccccc4)CC3)n2CCCc2ccccc2)n(C)c1=O | 0 | 0 | 0 | - | 0
O=C(COc1ccccc1C(=O)N/N=C\c1ccc(O)c(O)c1)N/N=C/c1ccc(O)c(O)c1 | - | - | - | 0 | 13.3
O=C(NCc1ccccc1)c1nc[nH]c1C(=O)NCc1ccccc1 | 0 | 0 | 0 | 0 | 0
O=C(Nc1ccc([N+](=O)[O-])cc1)Nc1ccc2[nH]c(=O)[nH]c2c1 | 0 | 0 | 0 | 0 | 24
COc1cc2cc(C(=O)N/N=C/c3ccc(F)cc3)[nH]c2cc1OC | 0 | 0 | 0 | 0 | 13.1
